Experimental data reported in the supplement of paper PMC6555819.

How the values were obtained:
Assay in all cases: PBM binding z-score (relative to random genomic background probes); higher = stronger binding; sequences stand for … in GC…GCGATTGACAGCGTAGAATGAAGG
[1] = system: RARb homodimer (NR concentration 270 nM)
Method in brief: (§1)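 Antibodies against each partner of ligand-free nuclear receptor dimers (one per run) detected binding on custom Agilent 4×180K protein-binding microarrays after 1 h incubation. The double-stranded probes had 34-nt variable regions carrying direct-repeat seeds, single-nucleotide variants, half-site ablations and random human genomic background sequences. Binding z-scores, from regression-normalized fluorescence, use the random background probes as reference.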

[2] = system: RARg:RXRa (NR concentration 270 nM, RXRa partner concentration 90 nM)
Method in brief: as §1

[3] = system: RARg homodimer (NR concentration 270 nM)
Method in brief: as §1

[4] = system: RXRa DBDmut IVT, anti-RXR (DBD mutation: RXRa K156A/R161A, NR concentration 90 nM)
Method in brief: as §1

[5] = system: RXRa homodimer (NR concentration 180 nM)
Method in brief: as §1

[6] = system: THRa:RXRa (NR concentration 90 nM, RXRa partner concentration 90 nM)
Method in brief: as §1

[7] = system: THRa homodimer (NR concentration 90 nM)
Method in brief: as §1

[8] = system: VDR homodimer (NR concentration 270 nM)
Method in brief: as §1

Sequence	PBM binding z-score [1]	PBM binding z-score [2]	PBM binding z-score [3]	PBM binding z-score [4]	PBM binding z-score [5]	PBM binding z-score [6]	PBM binding z-score [7]	PBM binding z-score [8]
CCGACTGGGGCAAGGGTACCATAACGCACAGCCA	0.569	0.349	0.692	-1.52	0.269	-0.0335	-0.368	-0.448
ATCTCTACGTAAAGATAGTTCAGTGAATGCAAAT	0.65	0.0953	0.572	0.102	0.153	0.0897	-0.716	0.535
CCTCGGAGGACAGAAGGTGAGAGCTGTCCGCTTT	1.05	0.543	0.503	-0.26	-0.253	0.747	-0.514	-0.603
TTACCAAGGTGAGCTGCGGTCGTTGATCCAACTC	0.677	0.0521	0.0746	-0.731	0.198	2.28	0.255	-0.523
TTACCAAGGTGAAAGGTGGTTGATGCACGCCTTG	0.622	0.898	0.626	-0.437	1.61	1.73	0.529	-0.166
CCGAGTAGGTTATGGGGCATTCAAGCAACGGTGA	0.855	0.557	0.579	0.355	0.617	0.205	0.0762	0.0962
GCTATTAGTTCAAAGGGCAACCGAATGATTCTCG	2.95	3.39	2.76	3.02	4.05	1.74	-0.325	1.87
ACTAGCTGGCCAAGTTTGGGTCACTCAAACAAAG	1.35	0.786	0.564	-0.366	0.323	1.82	0.793	-0.123
AGTCAGAGTTCACTAGGTAACGTAAGATTCAGCT	2.83	4.11	4.7	4.73	3.63	1.85	0.172	5.65
ACAGACAGGTAAGTGAAGGTAACTCAGCTGGACG	-0.171	-0.116	0.263	-0.281	-0.0799	0.972	-0.0252	-0.27
GCTTGTAGATCAAGGTTAAGAAAGACTAAGCTAA	0.0928	0.389	0.229	-0.146	0.904	1.14	-0.422	-0.377
GCAGACAGGTGAAACGCAGGTAATTCAGGGTGGC	0.413	0.684	0.304	-0.376	0.614	1.38	-0.381	-0.586
ATCGAAAGGTCGACAAGGTGAGTATACACCGTTT	3.01	4.25	3.99	0.788	4.36	3.65	0.513	0.835
GGAACGCGGGCAAAGTTGATAGCATCTGTCGACG	-0.251	0.143	0.259	0.0126	0.126	-0.6	-1.04	-0.471
GCTGCTAGGTCAGGTTGGTCAGCAAACGGGTACG	2.84	2.72	3.54	0.377	1.03	1.92	0.409	0.182
CATCCTAGGTCAGGGCCAGTATAGGAGGAACGTT	2.73	3.24	4.12	0.0171	2.22	2.52	0.878	0.11
ACAGACAGGTGAGTGAAGATAACTCAGCTGGACG	-0.405	0.185	0.475	-0.658	0.111	-0.344	-0.684	-0.624
GCTCGGAGGACCAGGTCAGAGCTTTGTCCGTAGA	1.34	0.802	0.461	-0.305	0.617	1.73	0.402	-0.425
TCGTGTAGGTTAGGGGCATTCAGAATGGCGTCGA	1.37	0.648	0.819	1.09	0.961	1.3	0.787	0.922
ACCTCTAGGTAAAGATAGTTCAGTGAATGCAAAT	0.723	0.4	0.505	0.0276	0.0359	0.533	-0.346	0.268
ACTATTAGTTGAGACGAGGACAACCGATAGGTTG	0.638	0.27	0.902	0.0973	0.226	3.9	2.56	0.657
GGAACGAGGGTAAAGTTGATAGCATCTGTCGACG	0.332	0.683	0.562	0.929	0.974	0.383	-0.45	0.411
CGTCAAAGTTCAACTAAGGTAACCTAAAGCACGC	4.36	6.08	6.64	4.81	4.92	5.31	2.1	4.48
GCTAGTAGGCCATTTGGGTCACTCAATGACGGGC	2.03	0.972	1.33	0.0324	0.766	1.75	0.382	0.26
GCTAGCAGGCCATTTGGGTCGCTCAATGACGGGC	-0.128	-0.381	-0.146	-0.286	-0.42	-0.00184	-0.914	-0.635
CGTCCAAGGGCAGAGAGGTCAGTGAATGCCGAGT	4.03	3.5	4.06	1.49	2.27	2.68	0.704	3.19
CCGACTGGGGCATAAGGTTACCATCAGCCAGCCC	1.72	1.41	1	-0.242	1.03	1.98	1.33	-0.0619
TCATATAGGTAAATGCTAGGTCAAAGTCCGATCT	2.75	2.52	1.58	1.72	2	2.96	1.76	1.35
